{"source": "the supplement of paper PMC10338343", "note": "± gives the standard deviation."}
{"system": "MILI (PIWIL2) piRISC loaded with L1MC piRNA (26 nt)", "assay": "pre-steady-state target cleavage rate (min^-1); guide: L1MC piRNA 5'p-UAACUAAAUACUAUGCAAGCUGUAGG; higher = faster piRNA-guided slicing of the target", "conditions": "auxiliary factor: 500 nM mouse GTSF1", "description": "(§1)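 Cleave-'n-Seq: a library of target RNAs (target site embedded in constant flanks, ACAGCATTCCGCGTTAGTGATATCCG... 5' flank; DNA-blocked outside the site) at 0.1 nM was incubated with 1 nM active mouse MILI or MIWI piRISC (synthetic 5'-monophosphorylated piRNA guide) with or without 500 nM mouse GTSF1 at 33 °C for 1 min to 16 h. Uncleaved targets were sequenced and normalised to non-target controls, and the pooled three trials were fitted to a burst-and-steady-state model to give the pre-steady-state cleavage rate (min^-1; k3 is constrained to at most 1e-4). Sequence is the target site only; target names encode pairing extent (gX:gY) and contiguous / 1-mismatch / 2-mismatch / bulge geometry. Fits with R² ≤ 0 are excluded.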"}
{"sequence": "UCCUGCUACAGCAUGCAAAGUAUUUAGUUA", "pre-steady-state target cleavage rate": "0.163 ± 0.015"}
{"sequence": "UCCUGGAUCAGCUUGCAUAGUAUUUGAGUUA", "pre-steady-state target cleavage rate": "0.222 ± 0.036"}
{"sequence": "UCCUCCUACAUCUUGCAUAGUAUUUAGUUA", "pre-steady-state target cleavage rate": "0.277 ± 0.02"}
{"sequence": "UCCUGGAUGUGCUUGCUUAGUAAUUAGUUA", "pre-steady-state target cleavage rate": "0.0601 ± 0.0087"}
{"sequence": "UCCUGGAUGAGCUAGCAUAGUAUUUAGUAA", "pre-steady-state target cleavage rate": "0.168 ± 0.021"}
{"sequence": "UCCUGGAUGAGCUUGCUUAGUAUAUAGUUA", "pre-steady-state target cleavage rate": "0.103 ± 0.02"}
{"sequence": "UCCUGGAUCAGCUUUGCAUAGUAUUUAGUUA", "pre-steady-state target cleavage rate": "0.297 ± 0.016"}
{"sequence": "UCCUGGUUCAGCUUGCAUAGUAUUUUGUUA", "pre-steady-state target cleavage rate": "0.16 ± 0.03"}
{"sequence": "UCCUGCUACAGCAACCAUAGUAUUUAGUAA", "pre-steady-state target cleavage rate": "0.35 ± 0.063"}
{"sequence": "UCCUCCUACAGCUUGCUUAGUAUUUACUUA", "pre-steady-state target cleavage rate": "0.179 ± 0.02"}
{"sequence": "UCCUGCUACAGCUUGCAUAGUAUUUAGUUA [g2:g25:cont:t1A]", "pre-steady-state target cleavage rate": "0.282 ± 0.019"}
{"sequence": "UCCUGGAACAGCUUGCUUAGUAUUUUGUUA", "pre-steady-state target cleavage rate": "0.167 ± 0.025"}
{"sequence": "UCCUGGAUGUGCUUCCAUUGUAUUUAGUUA", "pre-steady-state target cleavage rate": "0.0206 ± 0.0071"}
{"sequence": "UCCUGGAUCAGCUUCGAUAGUAUUUAGUUA", "pre-steady-state target cleavage rate": "0.233 ± 0.018"}
{"sequence": "UCCUGGAUGAGCUUGCAUAGUACUUUAGUUA", "pre-steady-state target cleavage rate": "0.0613 ± 0.0089"}
{"sequence": "UCCUCCUACAGCUUGCAUAGUAAUUUCAAA", "pre-steady-state target cleavage rate": "0.182 ± 0.038"}
{"sequence": "UCCUCCUACAGCUAGCAUAGUAUUUACUUA", "pre-steady-state target cleavage rate": "0.15 ± 0.022"}
{"sequence": "UCCUGGUAGAGCUUCCAUAGUAUUUAGUUA", "pre-steady-state target cleavage rate": "0.0967 ± 0.033"}
{"sequence": "UCCUGGAUCAGGCUUGCAUAGUAUUUAGUUA", "pre-steady-state target cleavage rate": "0.213 ± 0.017"}
{"sequence": "UCCUCCAACAGCUAGCAUAGUAUUUAGUUA", "pre-steady-state target cleavage rate": "0.25 ± 0.017"}
{"sequence": "UCCUGGUACACCUUGCAUAGUAUUUACUUA", "pre-steady-state target cleavage rate": "0.108 ± 0.041"}
{"sequence": "UCCUGGAUCUCCUUGCAUAGUAUUUACAAA", "pre-steady-state target cleavage rate": "0.0872 ± 0.018"}
{"sequence": "UCCUCCUACAGGUUGGAUAGUAUUUAGUUA", "pre-steady-state target cleavage rate": "0.205 ± 0.012"}
{"sequence": "UCCUGGAUGUCCUAGCAUUGUAUUUAGUUA", "pre-steady-state target cleavage rate": "0.0111 ± 0.0048"}
{"system": "MILI (PIWIL2) piRISC loaded with L1MC piRNA (26 nt)", "assay": "pre-steady-state target cleavage rate (min^-1); guide: L1MC piRNA 5'p-UAACUAAAUACUAUGCAAGCUGUAGG; MIWI and MILI are mouse PIWI proteins and EfPiwi is from a freshwater sponge; tags in brackets are library labels; higher = faster piRNA-guided slicing of the target", "conditions": "auxiliary factor: none (no GTSF1)", "description": "as §1"}
{"sequence": "UCCUGCUACAGCAUGCAAAGUAUUUAGUUA", "pre-steady-state target cleavage rate": "0.00807 ± 0.0029"}
{"sequence": "UCCUGGAUCAGCUUGCAUAGUAUUUGAGUUA", "pre-steady-state target cleavage rate": "0.00502 ± 0.0022"}
{"sequence": "UCCUCCUACAUCUUGCAUAGUAUUUAGUUA", "pre-steady-state target cleavage rate": "0.00791 ± 0.0022"}
{"sequence": "UCCUGGAUGUGCUUGCUUAGUAAUUAGUUA", "pre-steady-state target cleavage rate": "0.00576 ± 0.0023"}
{"sequence": "UCCUGGAUGAGCUAGCAUAGUAUUUAGUAA", "pre-steady-state target cleavage rate": "0.00735 ± 0.0023"}
{"sequence": "UCCUGGAUGAGCUUGCUUAGUAUAUAGUUA", "pre-steady-state target cleavage rate": "0.00937 ± 0.0029"}
{"sequence": "UCCUGGAUCAGCUUUGCAUAGUAUUUAGUUA", "pre-steady-state target cleavage rate": "0.0075 ± 0.0028"}
{"sequence": "UCCUGGUUCAGCUUGCAUAGUAUUUUGUUA", "pre-steady-state target cleavage rate": "0.00444 ± 0.0036"}
{"sequence": "UCCUCCUACAGCUUGCUUAGUAUUUACUUA", "pre-steady-state target cleavage rate": "0.00341 ± 0.0022"}
{"sequence": "UCCUGCUACAGCUUGCAUAGUAUUUAGUUA [g2:g25:cont:t1A]", "pre-steady-state target cleavage rate": "0.0105 ± 0.003"}
{"sequence": "UCCUGGAACAGCUUGCUUAGUAUUUUGUUA", "pre-steady-state target cleavage rate": "0.00339 ± 0.0024"}
{"sequence": "UCCUGGAUCAGCUUCGAUAGUAUUUAGUUA", "pre-steady-state target cleavage rate": "0.0034 ± 0.0021"}
{"sequence": "UCCUGGAUGAGCUUGCAUAGUACUUUAGUUA", "pre-steady-state target cleavage rate": "0.00632 ± 0.0026"}
{"sequence": "UCCUGGAUCAGGCUUGCAUAGUAUUUAGUUA", "pre-steady-state target cleavage rate": "0.0107 ± 0.0028"}
{"sequence": "UCCUCCAACAGCUAGCAUAGUAUUUAGUUA", "pre-steady-state target cleavage rate": "0.00537 ± 0.0023"}
{"sequence": "UCCUCCUACAGGUUGGAUAGUAUUUAGUUA", "pre-steady-state target cleavage rate": "0.00699 ± 0.0018"}
